Compounds with a hit are over-represented: about 2.4% of the library has one in this group of screens.
NSD2 HMT inh – NSD2 (human) methyltransferase inhibition; O96028; NSD2 peptide methylation, AlphaScreen, 120 min; inhibition, % at 12.5 µM; 310,000 compounds, 0.54% hits
Wnt bcat act – activators of Wnt/beta-catenin signaling; Wnt/beta-catenin reporter cell assay, activator, plate reader; activation, % at 9.35 µM; 300,000 compounds, 1.2% hits; in the data active means activation above about 30%, passing the limit was not always enough;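 further: 0% = neutral control wells and 100% = positive control wells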
miR-122 sensor – miR-122 inhibition in Huh7 cells; Huh7 miR-122 Renilla luciferase sensor, 48 h; neutral wells = 0, positive control = 100; activation (reporter increase), % at 12.5 µM; 340,000 compounds, 0.3% hits; AID 602342;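 active means mean replicate activation score at least 90 and every replicate individually at or above 90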;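 further: higher luciferase means less miR-122 activity so hits act as miR-122 inhibitors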
DYRK1A inh – inhibitors of rat Dyrk1A kinase. ADP-Glo luminescence, NFATc1 peptide. inhibition, % at 12.5 µM. 310,000 compounds, 0.43% hits;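 further: plate controls were vehicle with enzyme for no effect and no enzyme for full effect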
INS-1E GSIS act – GLuc luminescence reporter in INS-1E cells, primary screen for activators of glucose-dependent secretion of insulin; INS-1E GLuc reporter insulin secretion, 2-3 h; AID 743287; activation, % at 16.6 µM; 370,000 compounds, 0.61% hits;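 active means lowest replicate activation of at least 40%, so every replicate reaches that level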;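 further: 0% = median of neutral control wells and 100% = median of IBMX positive control wells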
MITF act – MITF TRPM1 promoter activation in melanoma cells; activation, % at 12.5 µM; SK-MEL-5 TRPM1-promoter luciferase, 24 h; % of positive control, neutral wells = 0; 300,000 compounds, 0.75% hits; AID 588334;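 active means mean activation of at least 80% with every replicate also reaching 80%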;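 further: 0% = neutral control wells and 100% = parthenolide positive control wells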
Active calls of the source: *; [ ] = dose if it differs, or a comment. Unless noted, no stated cut-off is given here; in the data, active means inhibition above about 50%; inactive means the rest.

Results for CCOC(=O)c1ccc(-c2ccc(/C=N/NC(=O)c3cncc(Br)c3)o2)cc1 ?
NSD2 HMT inh: -1; Wnt bcat act: 29; miR-122 sensor: -4; INS-1E GSIS act: -2

What do the screens show for `CC1(C)NC(=O)N(CCOCCOc2ccccc2)C1=O`?
NSD2 HMT inh: -6; miR-122 sensor: 5; DYRK1A inh: -5; INS-1E GSIS act: 8; MITF act: 15

How did O=C(Nc1cccc2ccccc12)N1CC=C(c2ccccc2)CC1 do in these assays?
NSD2 HMT inh: 0; miR-122 sensor: -3; DYRK1A inh: 0; INS-1E GSIS act: 3; MITF act: -8

Results for Cc1cc(C(=O)COC(=O)c2ccc(O)cc2)c(C)n1Cc1ccco1 ?
NSD2 HMT inh: 2; Wnt bcat act: inconclusive; miR-122 sensor: -4; DYRK1A inh: 1; MITF act: inconclusive

What do the screens show for `CCCOC(=O)c1ccc(-c2ccc(C=O)o2)cc1`?
NSD2 HMT inh: -2; Wnt bcat act: 29; miR-122 sensor: -3; DYRK1A inh: -2; INS-1E GSIS act: 12; MITF act: 27

What do the screens show for `CC1CCCN(C(=O)Cn2nnc(-c3ccc(F)cc3)n2)C1` (centres undefined)?
Wnt bcat act: 0; miR-122 sensor: 1; DYRK1A inh: 11; INS-1E GSIS act: -12; MITF act: 8

How did CCCNC(=O)C[C@@H]1C[C@H]2c3cc(NC(=O)CC4CC4)ccc3O[C@H]2[C@H](CO)O1 do in these assays?
miR-122 sensor: 7[16.7 µM]; INS-1E GSIS act: -10

Results for COCC(=O)N(C)C[C@H]1[C@H](c2ccc(-c3ccccc3)cc2)[C@H](CO)N1C(C)=O ?
miR-122 sensor: -8[16.7 µM]; INS-1E GSIS act: 2

Results for CCCCN1C(=O)/C(=C2\SC(N3CCCCC3)=NC2=O)c2ccccc21 ?
NSD2 HMT inh: 13; Wnt bcat act: 20; miR-122 sensor: 6; MITF act: 107*

How did CN1C(=O)c2cc(NC(=O)c3cscn3)ccc2OC[C@H]2O[C@@H](CC(=O)N3CCCCC3)CC[C@H]21 do in these assays?
miR-122 sensor: 1[16.7 µM]; INS-1E GSIS act: 8

What do the screens show for `O=C(c1cccc(S(=O)(=O)N2CCCCC2)c1)N1CCN(c2ccccc2)CC1`?
NSD2 HMT inh: 1; Wnt bcat act: 0; DYRK1A inh: 9; INS-1E GSIS act: -3; MITF act: -4

Results for COC(=O)c1ccc2c(=O)[nH]c(CSc3nc(-c4ccc(F)cc4)cs3)nc2c1 ?
NSD2 HMT inh: -1; Wnt bcat act: 0; DYRK1A inh: 5; INS-1E GSIS act: 58*; MITF act: -7

How did O=C(Cc1csc(NC(=O)c2ccccc2)n1)NO do in these assays?
Wnt bcat act: -2; miR-122 sensor: -3; DYRK1A inh: 1; INS-1E GSIS act: 57*; MITF act: -6

How did COc1cccc(-n2sc3c(c2=S)-c2cc(OC)ccc2NC3(C)C)c1 do in these assays?
NSD2 HMT inh: 19; Wnt bcat act: -14; miR-122 sensor: 7; DYRK1A inh: -3

Results for C[C@H](CO)N1C[C@H](C)[C@@H](CN(C)S(C)(=O)=O)Oc2ccc(NC(=O)C3CCCCC3)cc2CC1=O ?
miR-122 sensor: -1[16.7 µM]; INS-1E GSIS act: 15

Results for CN1c2ccc(-c3ccc(F)cc3)cc2[C@H]2[C@H](CCN2S(=O)(=O)c2cccc(F)c2)[C@H]1CO ?
miR-122 sensor: 144*[16.7 µM]; INS-1E GSIS act: -5

Results for CC(C)NC(=O)N1C[C@H]2[C@@H](c3ccccc31)[C@@H](CO)N2C(=O)NC(C)C ?
miR-122 sensor: 12[16.7 µM]; INS-1E GSIS act: 3

Results for Cc1noc(C)c1S(=O)(=O)Nc1ccc2c(c1)C(=O)N([C@@H](C)CO)C[C@@H](C)[C@H](CN(C)CC1CC1)O2 ?
miR-122 sensor: 1[16.7 µM]; INS-1E GSIS act: 14

Results for CCOc1ccc(-c2nnc(SCC(=O)N3CCNC3=O)o2)cc1 ?
NSD2 HMT inh: -2; Wnt bcat act: 45*; miR-122 sensor: -7; DYRK1A inh: 0; INS-1E GSIS act: 9; MITF act: 33

How did CCCNC(=O)N1C[C@@H](O)COC[C@H]2O[C@@H](CC(=O)N[C@@H]3CCN(Cc4ccccc4)C3)CC[C@@H]21 do in these assays?
miR-122 sensor: 2[16.7 µM]; INS-1E GSIS act: 2

What do the screens show for `CCOC(=O)c1ccc(S(=O)(=O)N2CCC(C(=O)Nc3nnc(C)o3)CC2)cc1`?
NSD2 HMT inh: -1; Wnt bcat act: -1; miR-122 sensor: -4; DYRK1A inh: 1; INS-1E GSIS act: 58*; MITF act: 5

How did CC(=O)c1cccc(NC(=S)NC(=O)C(C)C)c1 do in these assays?
Wnt bcat act: 36*; miR-122 sensor: 2; DYRK1A inh: -4; MITF act: 2

What do the screens show for `O=C([C@@H]1[C@@H](CO)[C@@H]2Cn3c(cccc3=O)[C@H]1N2C(=O)CC1CC1)N1CCCCC1`?
INS-1E GSIS act: 7

How did CCOC(=O)c1cc(S(=O)(=O)NCCc2ccccc2)cn1C do in these assays?
NSD2 HMT inh: 2; Wnt bcat act: 1; miR-122 sensor: 114*; DYRK1A inh: -1; MITF act: -1

What do the screens show for `CN(C)CCN1C(=O)C(=O)/C(=C(/O)c2ccc3c(c2)OCCO3)C1c1ccccn1` (centres undefined)?
NSD2 HMT inh: 1; Wnt bcat act: 37*; DYRK1A inh: 5; INS-1E GSIS act: -16; MITF act: 0

How did CN1CCN(/N=C/c2ccc(Br)cc2)CC1 do in these assays?
NSD2 HMT inh: 2; Wnt bcat act: 7; miR-122 sensor: -4; DYRK1A inh: -3; INS-1E GSIS act: 23; MITF act: 95*

What do the screens show for `CCCCOC(=O)Nc1ccc(N2CCOCC2)cc1`?
NSD2 HMT inh: 3; miR-122 sensor: 1; DYRK1A inh: -12; MITF act: 72

How did CCOC(=O)c1ccc(-n2ccnc2)c(NC(=O)c2cccc(Br)c2)c1 do in these assays?
NSD2 HMT inh: -2; Wnt bcat act: 1; miR-122 sensor: 128*; DYRK1A inh: 2; INS-1E GSIS act: -1; MITF act: -10

What do the screens show for `C[C@H](CO)N1C[C@H](C)[C@H](CN(C)C(=O)Nc2ccc(C(F)(F)F)cc2)Oc2ccc(NC(=O)NC3CCCCC3)cc2C1=O`?
miR-122 sensor: -5[16.7 µM]; INS-1E GSIS act: -2

Results for Cc1cc(C)c(S(=O)(=O)NCCCn2ccnc2)cc1C ?
NSD2 HMT inh: -1; Wnt bcat act: 0; miR-122 sensor: 129*; DYRK1A inh: 6; INS-1E GSIS act: 1

How did O=C(Nc1ccc(F)cc1)c1ccccc1NC(=O)C1CCCCC1C(=O)O (centres undefined) do in these assays?
NSD2 HMT inh: 1; Wnt bcat act: 5; DYRK1A inh: -8; INS-1E GSIS act: 0

What do the screens show for `O=[N+]([O-])c1ccc(Nc2nccc(Cl)n2)cc1`?
NSD2 HMT inh: -2; Wnt bcat act: 55*; miR-122 sensor: -1; INS-1E GSIS act: 9

Compound activity as filed in PubChem.
